Measurements published in PubChem BioAssay AID1159580 (chemical genetic matrix, 2015).
The campaign covered roughly 5,500 compounds. About 2,000 (36%) were called active. Roughly 18% stayed inconclusive and do not appear here. Rule as the data show it: active = normalized growth mostly below about 0.91 (no sharp cut-off); inconclusive = no clear call, values can overlap the other calls; inactive = mostly above about 0.92. Some of the results follow.

Assay: chemical genetic growth profiling, strain panel (AID 1159580);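 also: tested at 20 µM; growth read once vehicle control cultures reached saturation at 30 °C; 1 = growth at the plate median or of vehicle wells; lower values mean less growth of the strain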
Settings: growth OD

Measured: normalized growth

NS(=O)(=O)c1cc2c(cc1C(F)(F)F)NC(Cc1ccccc1)NS2(=O)=O (centres undefined)
inactive: S. cerevisiae deletion strains, locus YJR066W, strain TOR1, stronger effect = lower value 0.949 | S. cerevisiae deletion strains, locus YKL009W, strain mrt4, stronger effect = lower value 0.983 | S. cerevisiae deletion strains, locus YKL068W, stronger effect = lower value 1 | S. cerevisiae deletion strains, locus YKL085W, strain MDH1 (second series), stronger effect = lower value 0.999 | S. cerevisiae deletion strains, locus YKL085W, strain MDH1, stronger effect = lower value 0.999 | S. cerevisiae deletion strains, locus YKL160W, strain elf1, stronger effect = lower value 0.977 | S. cerevisiae deletion strains, locus YKL190W, strain CNB1, stronger effect = lower value 1 | S. cerevisiae deletion strains, locus YKR001C, strain vps1, stronger effect = lower value 0.982 | S. cerevisiae deletion strains, locus YKR026C, strain gcn3, stronger effect = lower value 0.998 | S. cerevisiae deletion strains, locus YKR091W, strain srl3, stronger effect = lower value 0.982 | S. cerevisiae deletion strains, locus YLL001W, strain dnm1, stronger effect = lower value 0.981 | S. cerevisiae deletion strains, locus YLL026W, stronger effect = lower value 0.991 | S. cerevisiae deletion strains, locus YLL041C, strain sdh2, stronger effect = lower value 0.985 | S. cerevisiae deletion strains, locus YLR027C, strain aat2, stronger effect = lower value 0.985 | S. cerevisiae deletion strains, locus YLR039C, strain RIC1, stronger effect = lower value 1.04 | S. cerevisiae deletion strains, locus YLR058C, strain SHM2, stronger effect = lower value 1 | S. cerevisiae deletion strains, locus YLR102C, strain apc9, stronger effect = lower value 1.01 | S. cerevisiae deletion strains, locus YLR113W, strain HOG1, stronger effect = lower value 0.983 | S. cerevisiae deletion strains, locus YLR221C, strain rsa3, stronger effect = lower value 0.973 | S. cerevisiae deletion strains, locus YLR258W, strain gsy2, stronger effect = lower value 0.993 | S. cerevisiae deletion strains, locus YLR262C, strain YPT6 (second series), stronger effect = lower value 0.987 | S. cerevisiae deletion strains, locus YLR262C, strain YPT6, stronger effect = lower value 1.01 | S. cerevisiae deletion strains, locus YLR268W, strain sec22, stronger effect = lower value 0.999 | S. cerevisiae deletion strains, locus YLR320W, strain mms22, stronger effect = lower value 0.957 | S. cerevisiae deletion strains, locus YLR330W, strain CHS5, stronger effect = lower value 1.01 | S. cerevisiae deletion strains, locus YLR342W, strain FKS1 (second series), stronger effect = lower value 1.06 | S. cerevisiae deletion strains, locus YLR342W, strain FKS1, stronger effect = lower value 0.988 | S. cerevisiae deletion strains, locus YLR357W, strain rsc2, stronger effect = lower value 0.978 | S. cerevisiae deletion strains, locus YLR370C, strain arc18, stronger effect = lower value 0.983 | S. cerevisiae deletion strains, locus YLR371W, strain rom2, stronger effect = lower value 1.01 | S. cerevisiae deletion strains, locus YLR384C, strain iki3, stronger effect = lower value 0.986 | S. cerevisiae deletion strains, locus YLR418C, strain cdc73, stronger effect = lower value 1.01 | S. cerevisiae deletion strains, locus YML016C, strain PPZ1, stronger effect = lower value 1.01 | S. cerevisiae deletion strains, locus YML032C, strain rad52, stronger effect = lower value 0.983 | S. cerevisiae deletion strains, locus YML120C, strain ndi1, stronger effect = lower value 0.981 | S. cerevisiae deletion strains, locus YML124C, strain tub3, stronger effect = lower value 1 | S. cerevisiae deletion strains, locus YMR058W, strain fet3, stronger effect = lower value 0.97 | S. cerevisiae deletion strains, locus YMR078C, strain ctf18, stronger effect = lower value 1 | S. cerevisiae deletion strains, locus YMR125W, strain sto1, stronger effect = lower value 1.01 | S. cerevisiae deletion strains, locus YMR129W, stronger effect = lower value 0.992 | S. cerevisiae deletion strains, locus YMR205C, strain PFK2, stronger effect = lower value 0.978 | S. cerevisiae deletion strains, locus YMR223W, strain ubp8, stronger effect = lower value 1.02 | S. cerevisiae deletion strains, locus YMR231W, strain pep5, stronger effect = lower value 1 | S. cerevisiae deletion strains, locus YMR307W, strain GAS1, stronger effect = lower value 1.06 | S. cerevisiae deletion strains, locus YNL067W, strain RPL9B, stronger effect = lower value 0.985 | S. cerevisiae deletion strains, locus YNL071W, strain lat1, stronger effect = lower value 0.994 | S. cerevisiae deletion strains, locus YNL153C, strain GIM3, stronger effect = lower value 0.975 | S. cerevisiae deletion strains, locus YNL183C, strain NPR1, stronger effect = lower value 0.927 | S. cerevisiae deletion strains, locus YNL209W, strain ssb2, stronger effect = lower value 0.993 | S. cerevisiae deletion strains, locus YNL233W, strain BNI4, stronger effect = lower value 0.993 | S. cerevisiae deletion strains, locus YNL248C, strain rpa49, stronger effect = lower value 0.996 | S. cerevisiae deletion strains, locus YNL250W, strain rad50, stronger effect = lower value 1.01 | S. cerevisiae deletion strains, locus YNL271C, strain bni1, stronger effect = lower value 1.01 | S. cerevisiae deletion strains, locus YNL298W, strain CLA4, stronger effect = lower value 1.02 | S. cerevisiae deletion strains, locus YNL307C, strain MCK1, stronger effect = lower value 1.01 | S. cerevisiae deletion strains, locus YNL322C, strain KRE1 (second series), stronger effect = lower value 0.992 | S. cerevisiae deletion strains, locus YNR049C, strain mso1, stronger effect = lower value 0.986 | S. cerevisiae deletion strains, locus YNR052C, strain pop2, stronger effect = lower value 1.01 | S. cerevisiae deletion strains, locus YOL006C, strain TOP1, stronger effect = lower value 0.953 | S. cerevisiae deletion strains, locus YOL012C, strain htz1 0.78 | S. cerevisiae deletion strains, locus YOL147C, strain pex11, stronger effect = lower value 1.01 | S. cerevisiae deletion strains, locus YOR001W, strain rrp6, stronger effect = lower value 0.997 | S. cerevisiae deletion strains, locus YOR061W, strain CKA2, stronger effect = lower value 1 | S. cerevisiae deletion strains, locus YOR069W, strain VPS5, stronger effect = lower value 1.01 | S. cerevisiae deletion strains, locus YOR070C, strain gyp1, stronger effect = lower value 0.999 | S. cerevisiae deletion strains, locus YOR080W, strain dia2, stronger effect = lower value 0.982 | S. cerevisiae deletion strains, locus YOR083W, strain WHI5, stronger effect = lower value 0.969 | S. cerevisiae deletion strains, locus YOR106W, strain vam3, stronger effect = lower value 0.958 | S. cerevisiae deletion strains, locus YOR136W, strain idh2, stronger effect = lower value 0.992 | S. cerevisiae deletion strains, locus YOR144C, strain elg1, stronger effect = lower value 0.998 | S. cerevisiae deletion strains, locus YOR184W, strain ser1, stronger effect = lower value 0.998 | S. cerevisiae deletion strains, locus YOR231W, strain MKK1, stronger effect = lower value 0.987 | S. cerevisiae deletion strains, locus YOR265W, strain rbl2, stronger effect = lower value 0.988 | S. cerevisiae deletion strains, locus YOR270C, strain vph1, stronger effect = lower value 0.956 | S. cerevisiae deletion strains, locus YOR290C, strain snf2, stronger effect = lower value 0.964 | S. cerevisiae deletion strains, locus YOR316C, strain cot1, stronger effect = lower value 1.01 | S. cerevisiae deletion strains, locus YPL051W, strain arl3, stronger effect = lower value 0.998 | S. cerevisiae deletion strains, locus YPL055C, strain LGE1, stronger effect = lower value 0.934 | S. cerevisiae deletion strains, locus YPL078C, strain atp4, stronger effect = lower value 0.988 | S. cerevisiae deletion strains, locus YPL106C, strain sse1, stronger effect = lower value 0.952 | S. cerevisiae deletion strains, locus YPL240C, strain hsp82, stronger effect = lower value 0.998 | S. cerevisiae deletion strains, locus YPL241C, strain CIN2, stronger effect = lower value 1.01 | S. cerevisiae deletion strains, locus YPL256C, strain CLN2, stronger effect = lower value 0.976 | S. cerevisiae deletion strains, locus YPR119W, strain clb2, stronger effect = lower value 1.01 | S. cerevisiae deletion strains, locus YPR141C, strain kar3, stronger effect = lower value 1.01 | S. cerevisiae deletion strains, locus YPR163C, strain tif3, stronger effect = lower value 1.01 | S. cerevisiae deletion strains, locus YPR167C, strain met16, stronger effect = lower value 1.01 | S. cerevisiae deletion strains, strain wtn01, stronger effect = lower value 1.01 | S. cerevisiae strains, strain wild type, stronger effect = lower value 1
